Among all 33,000 compounds or so, about 70 (0.2%) were called active. Rule as the data show it: active = inhibition above about 30%; inactive = the rest. Not all results are given here.
Target: Coagulation factor XII (Homo sapiens) (UniProt P00748)
Experiment: human FXIIa protease inhibitors, primary screen, biochemical, single well (AID 701);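 also: 0% = enzyme with vehicle only and 100% = no enzyme blank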
Conditions: purified human FXIIa, AMC substrate fluorescence, 2 h; at 10 µM; active compounds read high

Chain of Coagulation factor XII (Homo sapiens) (P00748 20-372 limits assumed): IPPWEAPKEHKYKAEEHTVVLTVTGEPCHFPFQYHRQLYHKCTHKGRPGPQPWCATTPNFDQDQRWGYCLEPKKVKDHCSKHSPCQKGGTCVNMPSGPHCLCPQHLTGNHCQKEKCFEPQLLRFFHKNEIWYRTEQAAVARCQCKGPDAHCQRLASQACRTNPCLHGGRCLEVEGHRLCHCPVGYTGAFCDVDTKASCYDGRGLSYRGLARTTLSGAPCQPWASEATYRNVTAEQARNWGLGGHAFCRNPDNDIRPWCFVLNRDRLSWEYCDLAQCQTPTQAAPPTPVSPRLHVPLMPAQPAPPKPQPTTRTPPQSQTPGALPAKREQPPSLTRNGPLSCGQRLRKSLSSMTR
Chain of Coagulation factor XII (Homo sapiens) (P00748 373-615 limits assumed): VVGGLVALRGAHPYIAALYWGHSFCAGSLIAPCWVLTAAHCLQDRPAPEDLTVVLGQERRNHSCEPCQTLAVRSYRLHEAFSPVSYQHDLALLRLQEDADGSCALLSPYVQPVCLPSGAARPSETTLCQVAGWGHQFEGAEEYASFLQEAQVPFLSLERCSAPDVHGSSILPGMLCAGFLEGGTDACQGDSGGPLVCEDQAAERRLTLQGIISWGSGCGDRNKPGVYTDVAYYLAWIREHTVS

inhibition, inactive:
Cc1nnc(OCC(=O)NCCC2=CCCCC2)c2ccccc12 11.9%, COC(=O)C(C)n1cnc2c(nnn2-c2cccc(Cl)c2)c1=O (configuration not stated) 4.25%, C=CCNC(=O)C12CC3CC(C1)CC(C(=O)NCC=C)(C3)C2 5.41%, O=C(CNS(=O)(=O)c1ccc(Br)s1)N1CCN(C(=O)c2ccco2)CC1 5.22%, O=c1onc(-c2cccs2)n1Cc1ccccc1 2.91%, CC(=O)C1=C(C)NC(=O)NC1c1cc(Br)ccc1OCC#N (configuration not stated) 6%, CC/C(O)=N\S(=O)(=O)c1ccc(N=NN(C)C)cc1 12.3%, O=C(c1cccc(N2CCCC2=O)c1)N1CCOCC1 8.03%, O=C(NCCCN1CCCCC1)c1ccc2c(c1)NC(=O)C(N1CCOCC1)S2 (configuration not stated) 2.66%, COc1ccccc1CNS(=O)(=O)c1ccc(C)cc1 -2.17%, Nn1c(SCC(=O)NC2CCCC2)nnc1-c1ccccc1F 2.89%, CC(=O)c1cccc(NC(=O)N2CCCC2C(=O)NCCc2ccccc2)c1 (configuration not stated) 6.02%, CC(=O)c1cccc(NC(=O)C2CCCN2S(=O)(=O)c2cccc3nsnc23)c1 (configuration not stated) -30.9%, COc1ccc(C(=O)NNC(=O)c2cnccn2)cc1[N+](=O)[O-] 6.61%, CSc1ccccc1NC(=O)c1cc(C2CC2)on1 5.73%, Cc1cc(C(=O)Nc2c(C)nn(Cc3ccccc3)c2C)on1 3.84%, Cc1nnc(NCCO)c2ccccc12 -0.65%, O=C(NC1CCCCC1)c1ccc(CNc2c(N3CCOCC3)c(=O)c2=O)cc1 9.25%, CCS(=O)(=O)c1ccc2oc(SCC(=O)N3c4ccccc4CC3C)nc2c1 (configuration not stated) 11.8%, CC(NC(=O)C1CCC(CNc2c(N3CCOCC3)c(=O)c2=O)CC1)c1ccccc1 (configuration not stated) 4.59%, Cc1ccc(OC(=O)c2ccccc2C(=O)OCC(F)(F)C(F)F)cc1 5.93%, Cc1ccc(CS(=O)(=O)CCC(=O)NC2CC2)cc1 3.34%, O=C(OCC(=O)N1CCN(C(=O)c2ccco2)CC1)c1ccccc1Cc1ccccc1 3.88%, CC(C)CCNC(=O)CC1C(=O)N(Cc2ccccc2)C(C)c2nc3ccccc3n21 (configuration not stated) 5.26%, CCCCCOC(=O)c1ccc(N2C(=O)C3C4C=CC(C4)C3C2=O)cc1 (configuration not stated) -10.2%, O=C(N1CCOCC1)N(Cc1ccccc1)c1ccccn1 1.36%, COC(=O)c1cc(OC)ccc1-c1ccc(OC)cc1 4.36%
